Twelve compounds from PubChem BioAssay (NCATS) can be followed below.

Assay [1] is described as follows: S16 Schwann cell PMP22 intronic element beta-lactamase assay (AID 624044; calls by dose curve; note: nearly all actives have a fitted effect of over 15% in size). Summed up:
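Beta-lactamase reporter under a PMP22 intronic regulatory element in stable S16 rat Schwann cells; 24 h compound exposure. 460 nm blue signal normalized between DMSO (0%) and potassium clavulanate, with 535 nm FRET tracking viability; curves classed by r2 and response.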

The subject of another assay is AA1029. In words: qHTS profiling for inhibitors of Plasmodium falciparum proliferation (AID 504749). Note: nearly all actives have a fitted effect of over 60% in size. Note: potency is the fitted concentration of half-maximal effect. Conditions: P. falciparum in erythrocytes, SYBR Green DNA, 72 h; series mostly up to 12.8 µM. Summed up: (§1)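 SYBR Green fluorescence (ex 485 nm, em 535 nm) reports parasite DNA after 72 h compound exposure of infected red cells at 0.3% parasitemia, 2.5% hematocrit; signal normalized to 0.29 uM artemisinin and vehicle wells.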

In a further assay the test system is ATS95. Described as above. Conditions: P. falciparum in erythrocytes, SYBR Green DNA, 72 h; series mostly up to 12.8 µM. Put shortly:
as §1

The test system of a further assay is C2A. The assay is described as above. The note with it: P. falciparum in erythrocytes, SYBR Green DNA, 72 h; series mostly up to 12.8 µM. Summed up:
as §1

The subject of a further assay is CP192. The description is as above. Conditions: P. falciparum in erythrocytes, SYBR Green DNA, 72 h; series mostly up to 12.8 µM. Put shortly: as §1
The next assay deals with CP238. Described as above. The note with it: P. falciparum in erythrocytes, SYBR Green DNA, 72 h; series mostly up to 12.8 µM. Summed up:
as §1

In a further assay the test system is CP252. The description is as above. Conditions: P. falciparum in erythrocytes, SYBR Green DNA, 72 h; series mostly up to 12.8 µM. Put shortly: as §1
For a further assay, the system named is CP256. The assay is described as above. Conditions: P. falciparum in erythrocytes, SYBR Green DNA, 72 h; series mostly up to 12.8 µM. Put shortly:
as §1

For another assay, the system named is CP262. The assay is described as above. The note with it: P. falciparum in erythrocytes, SYBR Green DNA, 72 h; series mostly up to 12.8 µM. Summed up: as §1
Another assay has as its system CP305. Described as above. Conditions: P. falciparum in erythrocytes, SYBR Green DNA, 72 h; series mostly up to 12.8 µM. Summed up: as §1
For a further assay, the system named is CP329. The description is as above. Conditions: P. falciparum in erythrocytes, SYBR Green DNA, 72 h; series mostly up to 12.8 µM. Put shortly:
as §1

For another assay, the system named is FAB9. The description is as above. Conditions: P. falciparum in erythrocytes, SYBR Green DNA, 72 h; series mostly up to 12.8 µM. Summed up:
as §1

In the next assay the test system is PC49. The assay is described as above. Conditions: P. falciparum in erythrocytes, SYBR Green DNA, 72 h; series mostly up to 12.8 µM. Put shortly: as §1
The test system of the next assay is CP191. Described as above. The note with it: P. falciparum in erythrocytes, SYBR Green DNA, 72 h; series mostly up to 12.8 µM. Put shortly:
as §1

The subject of the next assay is JCK. The description is as above. The note with it: P. falciparum in erythrocytes, SYBR Green DNA, 72 h; series mostly up to 12.8 µM. Summed up:
as §1

The next assay relates to N140. The assay is described as above. Conditions: P. falciparum in erythrocytes, SYBR Green DNA, 72 h; series mostly up to 12.8 µM. Put shortly:
as §1

A further assay relates to PC15. The description is as above. The note with it: P. falciparum in erythrocytes, SYBR Green DNA, 72 h; series mostly up to 12.8 µM. Put shortly: as §1
The subject of the next assay is ECU. The description is as above. The note with it: P. falciparum in erythrocytes, SYBR Green DNA, 72 h; series mostly up to 12.8 µM. Put shortly: as §1
In the next assay the test system is TAB109. The assay is described as above. Conditions: P. falciparum in erythrocytes, SYBR Green DNA, 72 h; series mostly up to 12.8 µM. Put shortly:
as §1

Another assay deals with TAB165. The description is as above. Conditions: P. falciparum in erythrocytes, SYBR Green DNA, 72 h; series mostly up to 12.8 µM. Summed up:
as §1

Inconclusive results are not listed. Active and inactive are the calls of the source. Unless noted, calls come from the whole dose curve; as a rule, active = well fitted inhibition curve with a large enough effect; inconclusive = small, poorly fitted or top-dose-only effect; inactive = flat fitted curve, though single readings scatter.

Turning to `CN(C)CCn1nnnc1SCC1=C(C(=O)O)N2C(=O)[C@@H](NC(=O)Cc3csc(N)n3)[C@@H]2SC1`, the Potency result (in [1]; in the assay on AA1029; in the assay on ATS95; in the assay on C2A; in the assay with CP192; in the assay on CP238) was “inactive” each time. For the same compound, the Potency entry in the assay on CP252, with CP256, with CP262, in the assay with CP305, in the assay with CP329 and in the assay with FAB9 was “inactive” in each case. Besides, the Potency result in the assay on PC49 was “inactive”.

On to `CS(=O)(=O)c1ccc([C@H](O)[C@H](CO)NC(=O)C(Cl)Cl)cc1`, for which the Potency result (in assay [1]; in the assay on ATS95; in the assay on C2A; with CP191; in the assay with CP192; in the assay with CP238) was “inactive” throughout. Also, the Potency entry in the assay on FAB9, in the assay on JCK, in the assay on N140, with PC15 and with PC49 was “inactive” in each case.

As to `O=C(Nc1ccccc1)OC[C@H](CN1CCCCC1)OC(=O)Nc1ccccc1`, the Potency result (in assay [1]; in the assay on AA1029; with ATS95; in the assay with C2A; in the assay with CP191; with CP192) was “inactive” in each case. Also, the Potency result with CP238, in the assay with CP252, in the assay with CP256, in the assay on CP262, in the assay on CP305 and in the assay on CP329 was “inactive” in each case. Besides, the Potency result in the assay on ECU, with FAB9, with JCK, in the assay on N140, with PC15 and in the assay with PC49 was “inactive” in each case. Also, the Potency entry in the assay on TAB109 and in the assay with TAB165 was “inactive” throughout.

Take `NS(=O)(=O)c1cc2c(cc1Cl)N[C@@H](C(Cl)Cl)NS2(=O)=O`: the Potency entry (in [1]; in the assay with AA1029; with ATS95; with C2A; in the assay with CP191; with CP192) was “inactive” throughout. Further, the Potency entry in the assay with CP238, in the assay on CP252, in the assay with CP256, with CP262, with CP305 and in the assay with CP329 was “inactive” throughout. The Potency entry in the assay with ECU, in the assay on FAB9, in the assay on JCK, in the assay on N140, in the assay on PC15 and with PC49 was “inactive” in each case. Also, the Potency result with TAB109 and in the assay on TAB165 was “inactive” each time.

Consider `CC(=O)O[C@]1(C(C)=O)CC[C@@H]2[C@@H]3C=C(C)C4=CC(=O)CC[C@@]4(C)[C@H]3CC[C@]21C`, for which the Potency entry (in assay [1]; in the assay on AA1029; with ATS95; in the assay with C2A; in the assay with CP191; with CP192) was “inactive” each time. The Potency entry with CP238, in the assay with CP252, in the assay on CP256, in the assay on CP262, in the assay with CP305 and with CP329 was “inactive” each time. For the same compound, the Potency result with ECU, in the assay on FAB9, with JCK, with N140, with PC15 and in the assay on PC49 was “inactive” in each case. In addition, the Potency entry in the assay on TAB109 and in the assay on TAB165 was “inactive” each time.

Consider `CC(=O)[C@@H]1CC[C@@H]2[C@@H]3C[C@H](C)C4=CC(=O)CC[C@@]4(C)[C@H]3[C@H](O)C[C@]21C`, for which the Potency result (in assay [1]; with AA1029; in the assay with ATS95; in the assay on C2A; in the assay with CP191; with CP192) was “inactive” throughout. Further, the Potency entry in the assay on CP238, with CP252, in the assay on CP256, in the assay with CP262, with CP305 and in the assay with CP329 was “inactive” throughout. Besides, the Potency entry in the assay on ECU, in the assay with FAB9, with JCK, with N140, in the assay with PC15 and in the assay with PC49 was “inactive” each time. Further, the Potency entry with TAB109 and with TAB165 was “inactive” each time.

Consider `C=CC1=C(C(=O)O)N2C(=O)[C@@H](NC(=O)/C(=N\OCC(=O)O)c3csc(N)n3)[C@@H]2SC1`, for which the Potency result (in assay [1]; with AA1029; in the assay on ATS95; in the assay with C2A; in the assay on CP191; in the assay with CP192) was “inactive” throughout. In addition, the Potency result with CP238, in the assay with CP252, in the assay on CP256, with CP262, in the assay with CP305 and with CP329 was “inactive” in each case. The Potency entry in the assay with ECU, with FAB9, with JCK, with N140, with PC15 and with PC49 was “inactive” throughout. Moreover, the Potency entry in the assay on TAB109 and with TAB165 was “inactive” throughout.

With `Cc1ccc(S(=O)(=O)NC(=O)NN2C[C@H]3CCC[C@@H]3C2)cc1`, the Potency entry (in assay [1]; with AA1029; with ATS95; with C2A; in the assay with CP191; in the assay on CP192) was “inactive” each time. Further, the Potency entry with CP238, in the assay on CP252, in the assay with CP256, in the assay on CP262, in the assay with CP305 and in the assay on CP329 was “inactive” throughout. In addition, the Potency result in the assay with ECU, with FAB9, in the assay with JCK, in the assay on N140, with PC15 and in the assay with PC49 was “inactive” each time. The Potency entry in the assay with TAB109 and in the assay with TAB165 was “inactive” in each case.

`CC1(C)O[C@H]2C[C@@H]3[C@H]4CCC5=CC(=O)CC[C@@]5(C)[C@]4(F)[C@@H](O)C[C@@]3(C)[C@@]2(C(=O)CCl)O1`: the Potency result (in assay [1]; in the assay with CP329; with ECU; with FAB9; in the assay on PC49) was “inactive” throughout. Further, the Potency in the assay with AA1029 was 2.82 µM (active); in the assay on ATS95 it was 1.58 µM (active); in the assay with CP191 it was 3.16 µM (active); with CP252, 3.55 µM (active); with CP256 it was 3.55 µM (active); with N140, 2.51 µM (active). For the same compound, the Potency in the assay on PC15 is 3.55 µM (active); with TAB109 it was 1.41 µM (active); with TAB165, 3.16 µM (active).

Consider `C[C@H]1CC[C@]2(OC1)O[C@@H]1C[C@@H]3[C@@H]4CC[C@H]5C[C@@H](O)CC[C@]5(C)[C@@H]4CC(=O)[C@@]3(C)[C@H]1[C@@H]2C`, for which the Potency result in the assay on AA1029, in the assay with ATS95, with C2A, with CP191, in the assay on CP192 and in the assay with CP238 was “inactive” throughout. In addition, the Potency entry in the assay with CP252, in the assay on CP256, with CP262, in the assay with CP305, with CP329 and in the assay on ECU was “inactive” in each case. Further, the Potency entry with FAB9, in the assay with JCK, in the assay with N140, in the assay on PC15, in the assay with PC49 and in the assay on TAB109 was “inactive” in each case. In addition, the Potency entry in the assay on TAB165 was “inactive”.

Take `CCCC[C@H](CC)CN1CN(C[C@@H](CC)CCCC)CC(C)(N)C1`: the Potency result (in assay [1]; with AA1029; in the assay on ATS95; with C2A; in the assay on CP191; with CP192) was “inactive” each time. Moreover, the Potency result in the assay on CP238, with CP252, in the assay with CP256, with CP262, in the assay on CP305 and in the assay on CP329 was “inactive” throughout. Also, the Potency result in the assay on ECU, in the assay on FAB9, in the assay with JCK, in the assay with N140, in the assay with PC15 and in the assay on PC49 was “inactive” each time. The Potency result in the assay with TAB109 and with TAB165 was “inactive” each time.

As to `CC(C)NC[C@H]1CCc2cc(CO)c([N+](=O)[O-])cc2N1`, the Potency entry in the assay with AA1029, with ATS95, in the assay with C2A, in the assay on CP191, in the assay with CP192 and with CP238 was “inactive” in each case. For the same compound, the Potency entry in the assay with CP252, in the assay on CP256, with CP305, with CP329, with ECU and in the assay on FAB9 was “inactive” throughout. Also, the Potency entry in the assay on JCK, with N140, in the assay on PC15, in the assay on PC49, in the assay on TAB109 and in the assay with TAB165 was “inactive” in each case.
